Screening results (PubChem)
In the library only some 11% were active in any assay of this set; here they are far more common.
NPR1 antag – Natriuretic polypeptide receptor (hNpr1) antagonism - Primary qHTS. 76,000 compounds, 1.6% hits. Potency, µM (doses to about 46.3 µM), for inactives: at the highest dose activity change, negative = inhibition, most hits filed as inhibitors. AID 1347048, 2019. HEK293 hNpr1 GloSensor cGMP, ANP-stimulated luminescence. Atrial natriuretic peptide receptor 1 (Homo sapiens), P16066; calls by dose curve; also: nearly all actives have a fitted effect of over 60% in size
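HEK293 cells stably expressing human Npr1 and cGMP GloSensor pGS-40F, loaded 2 h with 2% GloSensor reagent, given compound 30 min at room temperature. Luminescence read before and 20 min after 0.1 nM hNppA.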
NIH3T3 tox – Cytotoxic Profiling in NIH 3T3 Cell Line of Diverse Libraries Using Quantitative High-Throughput Screening; NIH 3T3 viability, CellTiter-Glo ATP luminescence, 48-72 h; Potency, µM (top dose mostly 96.7 µM), for inactives: top-dose activity change, negative = cytotoxicity, actives largely listed as inhibitors; 94,000 compounds, 4.3% hits; also: nearly all actives have a fitted effect of over 55% in size
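NIH 3T3 cells at 400 cells/well received 23 nL of compound by pintool and were incubated 48 or 72 h at 37 °C. Viability was read as ATP-coupled CellTiter-Glo luminescence.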
FLuc inh – Firefly luciferase inhibition profiling of diverse chemical library using quantitative high-throughput screening. purified P. pyralis luciferase, luminescence, biochemical. Potency, µM (top dose mostly 115 µM), hits mostly inhibitors. 76,000 compounds, 2.5% hits. AID 1347043, 2019; also: nearly all actives have a fitted effect of over 65% in size
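FLuc 10nM, D-luciferin 10uM, ATP 10uM, Mg acetate 10mM, Tris acetate pH 7.5, Tween/BSA; cpd qHTS; enzyme added last; CCD luminescence.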
HEK293 tox – Cytotoxic Profiling in HEK 293 Cell Line of Diverse Libraries Using Quantitative High-Throughput Screening. AID 1345083, 2018. 94,000 compounds, 6.6% hits. HEK 293 viability, ATP luminescence (CellTiter-Glo), 48-72 h. Potency, µM (titrated, usually from 115 µM), for inactives: top-dose activity change, negative = cytotoxicity, usual class: inhibitors; also: nearly all actives have a fitted effect of over 60% in size
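qHTS cytotoxicity; HEK 293, 250 cells/well; compound pinned; 48 or 72 hr, 37 degree Celsius, 5% CO2, 95% humidity; CellTiter-Glo, 10 min RT; luminescence (ATP).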
Starred values were filed as active, the others as inactive; i = inactive; ? = inconclusive; nt = not tested or not shown; ! = repeats disagree; [ ] = dose if it differs, or a comment. Unless noted, calls follow the shape of the dose curve; as a rule, active = well fitted curve in the direction sought with a large enough effect; inconclusive = small, poorly fitted or top-dose-only effect, or another doubt; inactive = no such curve, though single readings can be large; an effect the other way counts as inactive or inconclusive. % is scaled to controls: 0 for no effect and ±100 for the full control effect; potency is read from the fitted curve at half-maximal effect.

SMILES	NPR1 antag	NIH3T3 tox	FLuc inh	HEK293 tox
O=C(CC1CCCN(c2cnn(CC3CC3)c(=O)c2)C1)Nc1ccccc1F (centres undefined)	-1.3%	?	i	-27.0%
CCc1nc(CC)n2ccn(Cc3ccc(C#N)cc3)c(=O)c12	1.6%	-5.2%	i	-15.8%
O=C(c1ccccc1)N1Cc2[nH]cnc2C[C@H]1c1nc(-c2ccc(Cl)cc2)no1	-25.0%[70.6 µM]	?	i	?
Cc1ncc(CC(=O)NCC2CCN(c3cnn(C)c(=O)c3)C2)c(=O)[nH]1 (centres undefined)	9.6%	-0.8%	i	-5.1%
COc1cc(-c2nc(-c3c(C)noc3C)cc3c2cc(C)n3C)ccn1	-1.0%[70.6 µM]	?	i	?
CC1(C)CC2CC(C)(CN2C(=O)CC(c2ccccc2Cl)c2c[nH]c3ccccc23)C1 (centres undefined)	-16.7%	?	i	25.1µM*
CCOC(=O)C(Cc1cccc(N2CCN(C(=O)c3c(Cl)cccc3Cl)CC2)c1F)OC (centres undefined)	nt	?	nt	79.4µM*
Cc1ccc([S+](=O)([O-])N2CCC(C(=O)N3CCCC(c4nc5ncccc5[nH]4)C3)CC2)cc1 (centres undefined)	nt	?	nt	28.2µM*
O=C(NCC1Cn2cccc2CN1Cc1ccccc1)c1cncc(Br)c1 (centres undefined)	4.1%	?	i	89.1µM*
Cc1cc(CNC(=O)c2cc(-c3ccccc3C)cc3c2OCCN3C)no1	-7.4%[70.6 µM]	?	i	?
Cc1noc(C)c1-c1cc2cc(C(C)C)oc2c(NC(C)C)n1	-2.3%[70.6 µM]	79.4µM*	i	89.1µM*
CCCCCC(=O)Nc1ccc([C@H]2OCC(=O)N(Cc3nccn3C)[C@@H]2CO)cc1	9.5%[70.6 µM]	-18.1%[174 µM]	70.8µM*	-14.9%[172 µM]
Fc1ccccc1OCC1CCCN(c2nccc(-c3cccnc3)n2)C1 (centres undefined)	-0.5%	79.4µM*	i	?
O=C(NC1CC1)c1nc2sccn2c1-c1ccncc1	nt	-20.9%[138 µM]	nt	-18.9%[172 µM]
CCc1ccc(CN2CCCC(CNC(=O)c3cccc(OC)c3OC)C2)o1 (centres undefined)	6.0%	-2.6%	i	?
CN1CCCCCC(O)c2cc(C(=O)NCCc3ccccn3)ccc21 (centres undefined)	-10.4%	31.6µM*	44.7µM*	?
CN1CC2(CCN(Cc3cn(C)c4ccccc34)CC2)CC1C(=O)N1CCOCC1 (centres undefined)	-12.5%	-24.6%	i	?
O=C(Nc1cccc(Cl)c1)c1cnc2c(c1)N([S+](=O)([O-])c1cccnc1)CCC2	5.2%[70.6 µM]	?	i	100µM*
CC(c1ccccc1)N1CCN(c2cccc(CN(C)S(C)(=O)=O)c2)CC1 (centres undefined)	nt	?	nt	44.7µM*
COc1ccc(CN2CCC3(C2)C(=O)N(C)c2ccccc23)cc1 (centres undefined)	9.8%[70.6 µM]	?	i	?
Cc1cc2c(-c3cccc(CO)c3)nc(-c3c(C)noc3C)cc2[nH]1	-11.6%[70.6 µM]	35.5µM*	i	?
CC1(c2ccccc2)N(Cc2ccccc2)C(=O)OC12CCN(C(=O)Cc1ccc(O)cc1)CC2 (centres undefined)	-17.3%	6.31µM*	i	?
COc1ccccc1-c1cccc(CN2CCC(NC(=O)Nc3ccccc3F)CC2)c1	nt	17.8µM*	nt	25.1µM*
Cc1cccc(-c2nc3ccc(C(=O)NCc4ccccn4)cc3o2)n1	nt	-27.9%[138 µM]	nt	?
O=C1Cc2c(-c3ccc(N4CCOCC4)cc3)n[nH]c2CN1CCc1ccncc1	-10.0%[70.6 µM]	79.4µM*	?	-18.0%[172 µM]
SMILES	NPR1 antag	NIH3T3 tox	FLuc inh	HEK293 tox
Cc1cc(CN(C)C(=O)c2cc(CN3CCC(Cc4ccccc4)CC3)on2)n[nH]1	-0.6%	-22.1%	i	?
CC(C)(C)c1ccc(C(=O)NCc2nnc3c(-c4nc(C5CC5)no4)cccn23)cc1	-15.6%	?	15.8µM*	?
Cn1ncc2c(C(=O)NCCc3ccc(Cl)cc3)cc(-c3ccc(C(F)(F)F)cc3)nc21	nt	-20.3%	nt	0.3%
COc1ccc(-c2ccnc(-c3nnc(C)n3CCN(C)C)c2)cc1OC	5.6%[70.6 µM]	25.1µM*	i	-16.9%[172 µM]
Cc1noc(C)c1-c1cc2c(cc(-c3ccccc3)n2C)c(-c2cccnc2)n1	-23.9%[70.6 µM]	?	i	?
Cc1ccc(Nc2ccnc(N3CCCC(C(=O)N4CCCC4)C3)n2)cc1 (centres undefined)	nt	28.2µM*	nt	?
O=C(Cc1ccccc1)N1CCCN(c2cc(-c3ccc(Cl)cc3)[nH]n2)CC1	?	?	i	39.8µM*
Cc1ccc(C(=O)N2CCCC2c2nncn2Cc2ccncc2)c(=O)[nH]1 (centres undefined)	-15.4%	i	i	11.9%
COCCOCc1ccc(CC2CCN(C(=O)c3ccc(OC)cc3OC)CC2)cc1	nt	?	nt	31.6µM*
O=C(Nc1cnc(-c2ccccc2)nc1)c1ccc(F)c(F)c1	3.0%	i	i	10.0%
CC(C)CNC(=O)c1coc(COc2ccc3c(c2)C(c2cccc(F)c2)N(C(=O)C2CC2)CC3)n1 (centres undefined)	?	12.6µM*	i	14.1µM*
COc1ccc2nc([C@H]3CCN(Cc4cccc(C#N)c4)C3)[nH]c2c1	-9.5%[70.6 µM]	31.6µM*	i	39.8µM*
Cc1cccc(-c2cccc(CN3CCC(NC(=O)c4ccccc4)CC3)c2)c1	nt	25.1µM*	nt	35.5µM*
COC(=O)[C@@H]1Cc2c([nH]c3ccccc23)[C@H]2C[C@@H](NCCN3CCOCC3)C[C@@H](c3ccc(F)cc3)N21	-2.1%	?	i	28.2µM*
Cn1cc(-c2ccnc(N3CCOCC3)c2)c2nc(COc3ccc(Cl)cc3)cn2c1=O	?	28.2µM*	?	?
COc1cccc(O)c1CN1CCCC12Cc1ccccc1CNC2=O (centres undefined)	nt	-9.5%	nt	-17.3%
COc1ccc(CN2CCNc3cc(-c4ccccc4)ncc3C2)cc1	-20.1%[70.6 µM]	?	?	50.1µM*
COc1cncc(Nc2cnc3ccc(-c4ccc(OC)nc4)nn23)c1	1.3%[70.6 µM]	-24.4%[138 µM]	i	?
COC(=O)CNC(=O)c1nc2cccnc2n(Cc2ccccc2)c1=O	nt	-13.3%	nt	3.2%
CCOc1ncccc1C(=O)N1CCc2[nH]nc(-c3cccc(F)c3)c2C1	-10.2%	-29.0%	i	-24.6%
O=C(c1ccccc1)N1Cc2[nH]cnc2C[C@H]1c1nc(-c2ccncc2)no1	1.3%[70.6 µM]	-27.1%[174 µM]	i	-16.6%[172 µM]
CN1CCN(C(=O)c2ccc3nc(-c4ccncc4)oc3c2)CC1	nt	-18.4%[138 µM]	nt	?
O=C(NC1CCCN(c2ccc3nnc(C4CC4)n3n2)C1)c1ccc(Cl)cc1 (centres undefined)	nt	-25.7%	nt	-24.9%
